# An excerpt weighted towards active compounds, which were near 11% of everything screened.
# HPGD block – inhibitors of human 15-hydroxyprostaglandin dehydrogenase (HPGD); P15428; purified HPGD, NADH fluorescence kinetic, PGE2 substrate; Potency, µM, inactives show at the top dose activity change, negative = inhibition, usual class: inhibitors; 150,000 tested, 4.3% active; AID 894; note: potency is the fitted concentration of half-maximal effect
#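 NADH formation kinetics: reaction with 30 uM PGE2 and 1 mM NAD+ (final), 20 nM enzyme, Tris-HCl pH 8 with Tween 20, after 15 min compound preincubation at room temperature. Fluorescence change, last versus first of five reads.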
# JMJD2E inh – inhibitors of human JMJD2E histone demethylase | 230,000 tested, 1.6% active | B2RXH2 | Potency, µM (doses to about 57.1 µM), for inactives: at the top dose activity change, negative = inhibition, most hits filed as inhibitors | JMJD2E catalytic domain, FDH-coupled NADH fluorescence (FDH is formaldehyde dehydrogenase);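 note: potency is the fitted concentration of half-maximal effect; 0% = wells with enzyme and -100% = buffer wells without enzyme; nearly all actives have a fitted effect of over 50% in size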
# ALDH1A1 inh – ALDH1A1 (human) enzyme inhibition | 220,000 tested, 7.3% active | Potency, µM (titrated, usually from 75.3 µM), inactives show at the highest dose activity, negative = inhibition, actives largely listed as inhibitors | Purified ALDH1A1, NADH fluorescence, propionaldehyde substrate | AID 1030 | P00352;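 note: potency is the fitted concentration of half-maximal effect; plate controls were no enzyme wells and a reference inhibitor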
# Target sequence (P00352 whole entry, looked up): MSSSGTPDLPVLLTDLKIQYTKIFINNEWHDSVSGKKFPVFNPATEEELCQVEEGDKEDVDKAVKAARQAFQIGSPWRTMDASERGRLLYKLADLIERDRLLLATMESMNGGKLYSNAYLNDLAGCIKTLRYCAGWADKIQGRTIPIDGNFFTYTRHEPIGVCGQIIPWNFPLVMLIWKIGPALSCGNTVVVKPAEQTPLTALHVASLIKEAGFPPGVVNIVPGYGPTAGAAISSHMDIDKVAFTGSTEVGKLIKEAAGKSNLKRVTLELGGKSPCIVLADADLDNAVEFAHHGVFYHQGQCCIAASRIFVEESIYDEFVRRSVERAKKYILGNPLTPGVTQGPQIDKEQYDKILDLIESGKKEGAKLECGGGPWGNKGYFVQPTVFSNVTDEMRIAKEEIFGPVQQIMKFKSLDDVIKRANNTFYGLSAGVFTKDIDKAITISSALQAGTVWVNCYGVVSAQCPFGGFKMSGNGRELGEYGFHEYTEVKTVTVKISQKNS
# PNC inhibitor – blocks assembly of the perinucleolar compartment; PC3M PTB-GFP, PNC prevalence imaging, 16 h; hits give low values; activity change (PNC), negative = inhibition, % at 10 µM; 140,000 tested, 3.1% active; AID 2417;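 active = readout at or below -70, meaning at least 70% loss of cells showing the perinucleolar compartment, a nuclear body marking cancer cells; inconclusive = readout between -30 and a set limit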;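 note: plate controls were DMSO wells for no effect and camptothecin positive control wells for full effect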
#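 PC3M cells stably expressing PTB-GFP, 750–1000 cells/well, treated 16 h at 37 °C with compound (23 nl of library stock), in duplicate. After paraformaldehyde fixation and Hoechst stain, imaged at 20x; PNC prevalence scored by image analysis.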
# An asterisk follows results filed as active; u = inconclusive; x = no result shown; [ ] = another dose, or the depositor's remark. Unless noted, calls come from the whole dose curve; as a rule, active = well fitted inhibition curve with a large enough effect (not every such curve was filed as active); inconclusive = small, poorly fitted or top-dose-only effect, or another doubt; inactive = no such curve, though single readings can be large or run the other way. Unless noted, % is set by controls: 0 for no effect and ±100 for the full control effect.
SMILES,HPGD block,JMJD2E inh,ALDH1A1 inh,PNC inhibitor
COc1cccc(C(=O)NC(=S)Nc2nnn(C)n2)c1,u,-6.1%,22.4µM*,-7.4
CC1CCN(c2nc3c(c(=O)n(C)c(=O)n3C)n2CCSc2nc3ccccc3o2)CC1,-1.4%,-1.9%,20.1%,u
C=CCSC1=C(C#N)C(c2ccc(OCC)cc2)CC(=O)N1 (stereo unspecified),-8.3%,-7.6%,u,3.0
Cc1cc(C)nc(-n2nc(C)cc2NC(=O)CN2CCC(C)CC2)n1,0.8%,2.8%,3.55µM*,17.1
COCCN(C(=O)C1CCCC1)c1c(N)n(Cc2ccccc2)c(=O)[nH]c1=O,x,2.3%,15.3%,x
Cc1nnc(SCC(=O)NCc2ccc3c(c2)OCO3)n1C,x,8.3%,5.5%,x
NC(=O)Cc1nc(-c2ccc(F)cc2)cs1,x,3.2%,x,x
CCOC(=O)c1[nH]c2c(c1C)C(=O)CC(c1ccc(OC)c(OC)c1)C2 (stereo unspecified),-1.4%,1.2%,10.7%,-20.1
O=[N+]([O-])c1ccc(C2Oc3ccccc3C3CC(c4ccccc4)=NN32)s1 (stereo unspecified),-29.5%,u,u,12.8
N#CCCCS(=O)(=O)c1nc2ccccc2s1,-20.8%,6.8%,-6.4%,x
S=C(NCCc1ccccc1)Nc1cccc2cnccc12,x,u,20µM*,x
Cc1ccc(F)c(NC=C2C(=O)OC(C)(C)OC2=O)c1,-27.4%,-11.9%,10µM*,24.4
Cc1nnc(N2C(=O)C(O)=C(C(=O)c3ccco3)C2c2ccc(C(C)(C)C)cc2)s1 (stereo unspecified),-5.5%,-1.0%,0.4%,-108.6*
Cc1cc(C)nc(N/N=C/c2ccc(N3CCOCC3)cc2)n1,x,-9.7%,-8.7%,x
Cc1ccn2c(c1)nc(=S)n2C(=O)c1ccccc1,25.1µM*,1.7%,u,3.9
S=C(Nc1cccc(Cl)c1)Nc1cccc2cnccc12,u,-0.8%,3.16µM*,13.4
CO/N=C(/C(=O)N[C@H]1C(=O)N2C(C(=O)O)=C(COC(C)=O)CSC12)c1csc(N)n1 (stereo partly specified),-25.2%,-15.1%,u,x
C=C1C(=O)[C@]23[C@H](O)[C@H]1CC[C@H]2[C@@]12COC3(O)[C@H](O)[C@@H]1C(C)(C)CC[C@@H]2O,u,x,8.8%,x
CSC1=N/C(=C\c2cccc(F)c2)C(=O)S1,-2.1%,1.9%,u,11.0
O=[N+]([O-])c1cc2oc3c(c2c(C=NCc2ccccc2)c1O)CCCC3,-14.6%,-8.9%,u,17.6
O=C(NCC1CCCO1)c1ccc(COc2ccc(F)cc2)o1 (stereo unspecified),25.1µM*,-6.1%,10µM*,-20.3
Oc1ccc(Cl)cc1-c1cc(-c2ccco2)[nH]n1,25.1µM*,-27.2%,u,70.6
O=C(N/N=C/c1c(O)n(Cc2ccccc2)c(=O)c2ccccc12)c1cccnc1,x,u,10µM*,x
COc1ccc(NC(=S)Nc2ccc(N)c([N+](=O)[O-])c2)cc1,u,1.5%,25.1µM*,-20.9
N#CCCn1cc(/C=N/N=C2\NC(=O)C(CC(=O)O)S2)c(-c2ccc(F)cc2)n1 (stereo unspecified),x,5.4%,x,x
SMILES,HPGD block,JMJD2E inh,ALDH1A1 inh,PNC inhibitor
Cn1nnnc1SCC(=O)c1ccc2c(c1)OCCO2,x,3.7%,u,x
COC(=O)C1=C(C)Nc2nnnn2C1c1ccccc1Cl (stereo unspecified),-8.9%,3.4%,2.51µM*,u
Cc1ccc(-n2c(SCC(=O)NCC3CCCO3)nc3c(c2=O)SCC3)cc1 (stereo unspecified),-27.2%,2.8%,25.1µM*,-6.8
CCCC(=O)c1ccc(-c2ccccc2)cc1,7.08µM*,10.5%,-2.5%,37.5
CNc1ccc(Br)cc(C(=O)/C=C/c2cccc(Cl)c2Cl)c1=O,x,-2.0%,u,x
O=C(CSc1nc2ccccc2s1)NNC(=S)Nc1ccc(Br)cc1,-10.9%,43.3%,8.91µM*,48.9
Cc1csc(NC(=O)CCc2ccc(S(=O)(=O)N3CCOCC3)cc2)n1,-21.3%,2.0%,u,2.7
COc1ccc(C2c3sc(=O)[nH]c3SCC2C(N)=O)cc1 (stereo unspecified),x,-8.1%,x,x
O=C(Nc1ccc2c(c1)OCCO2)c1cncc(Br)c1,-6.9%,1.3%,-5.5%,16.1
COc1ccc(OC)c(/C=N/NC(=O)CNC(=O)c2ccc(S(=O)(=O)N3CCOCC3)cc2)c1,-8.2%,3.4%,u,-22.9

# Source: PubChem (National Center for Advancing Translational Sciences (NCATS))
